Rows were chosen to be rich in hits. Some 8.1% of all compounds tested hit in one or more screens of this group.
Sfp PPTase inh – Sfp phosphopantetheinyl transferase inhibition; Potency, µM, for inactives: largest response in the series, negative = inhibition, hits mostly inhibitors; Q9F4F7; AID 1490; actives 3.5% (n = 310,000); Biochemical Sfp PPTase activity, qHTS;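 further: the enzyme is Sfp with the accession as filed and its product quenches rhodamine fluorescence; 0% = enzyme reaction without inhibitor and -100% = no enzyme wells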
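Buffer: 50 mM Hepes-Na pH 7.6, 10 mM MgCl2, 0.01% Nonidet P-40, 0.01% BSA. Enzyme 15 nM, pre-exposed to compound 15 min; substrates then added and fluorescence change tracked over 30 min.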
Gal4-VP16 FLuc – inhibits Gal4-VP16 luciferase reporter, ROR gamma counter-screen. actives 3.5% (n = 310,000). Drosophila S2 Gal4-VP16 UAS-luciferase, luminescence, 20 h. AID 2546. Potency, µM (highest dose often 53.6 µM), inactives show top-dose activity, negative = inhibition, most hits filed as inhibitors;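 further: Gal4-VP16 expression switched on by copper sulfate through the metallothionein promoter; on the % scale 0 is the no-effect control and ±100 the full control effect; nearly all actives have a fitted effect of over 50% in size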
RORg inh – ROR gamma (mouse) transcription inhibition. Drosophila S2 Gal4-RORgamma UAS-luciferase reporter, 20 h. actives 5.4% (n = 310,000). Potency, µM (doses to about 53.6 µM), for the others: at the top dose activity change, negative = inhibition, most hits filed as inhibitors. P51450; further: on the % scale 0 is the no-effect control and ±100 the full control effect; nearly all actives have a fitted effect of over 60% in size
Target sequence (P51450 whole entry, looked up, the tested form may be a part): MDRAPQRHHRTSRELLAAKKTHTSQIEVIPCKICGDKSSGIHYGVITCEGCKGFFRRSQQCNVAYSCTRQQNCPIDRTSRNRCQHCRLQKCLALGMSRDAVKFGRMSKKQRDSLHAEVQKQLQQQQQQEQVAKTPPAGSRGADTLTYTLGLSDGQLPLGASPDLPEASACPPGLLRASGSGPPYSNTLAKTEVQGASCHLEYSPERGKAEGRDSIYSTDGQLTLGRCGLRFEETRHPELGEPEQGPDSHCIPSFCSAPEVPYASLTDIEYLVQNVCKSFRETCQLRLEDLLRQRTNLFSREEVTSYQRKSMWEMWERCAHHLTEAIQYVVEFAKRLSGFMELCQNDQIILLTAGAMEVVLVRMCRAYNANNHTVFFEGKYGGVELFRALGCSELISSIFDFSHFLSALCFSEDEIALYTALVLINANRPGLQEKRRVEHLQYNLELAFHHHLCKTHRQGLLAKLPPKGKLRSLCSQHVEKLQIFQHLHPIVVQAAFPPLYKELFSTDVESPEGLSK
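Read-out: Photinus luciferase luminescence; inhibitors lower reporter signal. Insect Schneider cells with Gal4-ROR gamma fusion under metallothionein promoter, UAS reporter; 700 uM final copper sulfate induction, 20 hr, ambient temperature.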
ClpP mod – qHTS Assay for Activators of ClpP; ATP-dependent Clp protease proteolytic subunit (Bacillus subtilis (strain 168)), P80244; purified B. subtilis ClpP, FRET peptide cleavage, 20 min; Potency, µM (series often up to 57.5 µM), without a hit: top-dose activity change, negative = active; actives 1.9% (n = 340,000); active means well fitted falling curve with a large enough effect; inconclusive means small, poorly fitted or top-dose-only effect; inactive means no such curve, though single readings can be large or run the other way; further: the source files actives as falling curves though it sought activators and does not explain the sign; nearly all actives have a fitted effect of over 65% in size
Target sequence (P80244 whole entry, looked up): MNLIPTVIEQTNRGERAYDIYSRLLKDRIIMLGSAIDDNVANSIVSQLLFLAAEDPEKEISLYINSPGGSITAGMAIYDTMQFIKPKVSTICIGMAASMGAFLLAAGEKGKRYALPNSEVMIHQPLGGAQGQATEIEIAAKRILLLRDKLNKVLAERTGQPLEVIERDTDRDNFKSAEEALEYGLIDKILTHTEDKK
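ClpP 10 microg/mL final, pH 8 Tris/KCl buffer with BSA, glycerol, Tween-20; compound pinned in; FRET-FV substrate; RT 20 min; Ex320/Em430; ΔFRET vs ADEP 5.8 microM, DMSO, no enzyme.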
PINK1 expr mod – PINK1 expression modulation | PINK1 immunofluorescence, high-content cytometry, 24 h | Potency, µM (series often up to 76.6 µM), for the others: at the top dose activation (PINK1 increase), usual class: activators | actives 0.2% (n = 410,000); active means well fitted activation curve with a large enough effect; inconclusive means small, poorly fitted or top-dose-only effect; cell line not stated here; further: % of control where 0% means no effect; nearly all actives have a fitted effect of over 65% in size
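Measures PINK1 amount and localization on or inside mitochondria by immunofluorescence. Stable cells get compounds at 5 concentrations for 24 hours before fixation and staining; CCCP controls included.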
Epigenetic derep – epigenetic control regulation, reporter derepression | murine LDR cells, GFP reporter derepression, 30 h | Potency, µM (top dose mostly 53.9 µM), inactives show at the top dose GFP activation, actives largely listed as activators | actives 0.2% (n = 280,000); further: % of control where 0% means no effect; nearly all actives have a fitted effect of over 60% in size
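Reporter derepression read as number of fluorescent GFP-positive objects, 20-120 um in size, counted by laser-scanning cytometer. Mouse LDR line with an epigenetically silenced CMV-GFP locus; compound incubation 30 h, 37 C.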
An asterisk follows results filed as active; ! = not active in a repeat; [ ] = remark or other dose. Unless noted, the call rests on the fitted dose curve; in most records, active means well fitted curve in the direction sought with a large enough effect; inconclusive means small, poorly fitted or top-dose-only effect, or another doubt; inactive means no such curve, though single readings can be large; an effect the other way counts as inactive or inconclusive. Potency means the concentration at half of the fitted maximal effect.

How did Cc1ccc2nc(-c3ccc(Cl)s3)c(Nc3ccc4c(c3)OCCO4)n2c1 do in these assays?
ClpP mod: inconclusive; PINK1 expr mod: -2.6%; Epigenetic derep: 1.5%

How did Cc1oc(C(=O)O)cc1COc1ccc2c(C)cc(=O)oc2c1 do in these assays?
Sfp PPTase inh: 20.3%; Gal4-VP16 FLuc: -0.5%; RORg inh: 0.6%; ClpP mod: inconclusive; PINK1 expr mod: 0.4%; Epigenetic derep: 0.0%

How did CCC1=NN2C(=N)/C(=C\c3ccc(SCc4ccco4)o3)C(=O)N=C2S1 do in these assays?
Sfp PPTase inh: 44.7µM*; Gal4-VP16 FLuc: 12.6%; RORg inh: -16.4%; ClpP mod: -1.8%; PINK1 expr mod: 1.1%; Epigenetic derep: -0.7%

Results for CC(=O)Nc1cccc(C(=O)/C=C/c2ccc(C)cc2)c1 ?
Sfp PPTase inh: -3.2%; Gal4-VP16 FLuc: inconclusive; RORg inh: 12.6µM*; ClpP mod: -1.1%; PINK1 expr mod: -1.9%; Epigenetic derep: inconclusive

How did O=C(O)c1ccc(C2CCCCC2)cn1 do in these assays?
Sfp PPTase inh: inconclusive; Gal4-VP16 FLuc: inconclusive; RORg inh: 7.94µM*; ClpP mod: -2.8%; PINK1 expr mod: -0.4%; Epigenetic derep: 1.0%

Results for S=C1CSc2ccccc2N1 ?
Sfp PPTase inh: -87.8%; Gal4-VP16 FLuc: 7.94µM*; RORg inh: 3.55µM*; ClpP mod: -0.2%; PINK1 expr mod: 0.2%; Epigenetic derep: -0.9%

What do the screens show for `O=C(CSc1nc(-c2ccccc2)c(-c2ccccc2)[nH]1)NCc1ccco1`?
Sfp PPTase inh: 15.6%; Gal4-VP16 FLuc: inconclusive; RORg inh: 10µM*; ClpP mod: inconclusive; PINK1 expr mod: 4.6%[38.3 µM]; Epigenetic derep: -1.3%

Results for CCC(Sc1ccccn1)C(=O)Nc1nnc(C)s1 (stereo not drawn) ?
Sfp PPTase inh: 0.0%; Gal4-VP16 FLuc: -29.9%; RORg inh: 10µM*; ClpP mod: -1.5%; PINK1 expr mod: 4.1%; Epigenetic derep: -1.0%

Results for Cc1ccc(OCCNC(=O)CNC(=O)Cc2cccc3ccccc23)cc1 ?
ClpP mod: -1.5%; PINK1 expr mod: 1.3%

Results for O=C(CCc1ccccc1)NC(NC(=S)Nc1ccc(Br)cc1)C(Cl)(Cl)Cl (stereo not drawn) ?
Sfp PPTase inh: -0.7%; Gal4-VP16 FLuc: 4.47µM*; RORg inh: inconclusive; ClpP mod: -1.2%; PINK1 expr mod: 0.3%[38.3 µM]; Epigenetic derep: 3.4%

Results for COc1ccc(CCC(=O)NCc2nc3cccnc3n2Cc2ccc(OC)cc2)cc1 ?
ClpP mod: 0.0%; PINK1 expr mod: -0.6%; Epigenetic derep: 1.4%

Results for COCc1c(C(=O)NC2CCCCCC2)cnn1-c1nccc(-c2cc(C)sc2C)n1 ?
PINK1 expr mod: 0.1%

Results for O=C(CSc1ccccc1F)NCCN1C(=O)CSC1=O ?
ClpP mod: 0.9%; PINK1 expr mod: 1.2%

How did Cc1nn(C)cc1/C=C/C(=O)c1ccccc1 do in these assays?
Sfp PPTase inh: 12.4%; Gal4-VP16 FLuc: inconclusive; RORg inh: inconclusive; ClpP mod: -13.4%; PINK1 expr mod: inconclusive; Epigenetic derep: 3.8%

What do the screens show for `Nc1c(C(=O)Nc2ccc(F)cc2)sc2nc(-c3ccco3)ccc12`?
Sfp PPTase inh: 7.94µM*; Gal4-VP16 FLuc: -5.8%; RORg inh: -1.9%; ClpP mod: -12.6%; PINK1 expr mod: 9.9%; Epigenetic derep: -1.5%

Results for COc1ccc(CC(=S)NCCc2ccccc2)cc1 ?
Sfp PPTase inh: 14.1µM*; Gal4-VP16 FLuc: -0.6%; RORg inh: -42.6%; ClpP mod: 0.8%; PINK1 expr mod: -1.3%

What do the screens show for `O=C(N/N=C/c1cc([N+](=O)[O-])cc(Br)c1O)C12CC3CCC(CC(C3)C1)C2`?
Sfp PPTase inh: 17.3%; Gal4-VP16 FLuc: 3.98µM*; RORg inh: 5.01µM*; ClpP mod: -0.2%; PINK1 expr mod: inconclusive; Epigenetic derep: -1.4%

How did O=C(N/N=C/c1cccs1)c1ccc2ccccc2c1 do in these assays?
Sfp PPTase inh: 1.1%; Gal4-VP16 FLuc: 5.62µM*; RORg inh: 3.98µM*; ClpP mod: -5.1%; PINK1 expr mod: inconclusive

Results for CCNc1nc(NCC)n2c(SCC(=O)Nc3cc(OC)ccc3OC)nnc2n1 ?
ClpP mod: -3.3%; PINK1 expr mod: -0.4%

What do the screens show for `COc1ccc(Cl)cc1NC(=O)c1cc(S(=O)(=O)N2CCc3ccccc32)cn1C`?
ClpP mod: -17.8%; PINK1 expr mod: 7.8%; Epigenetic derep: 1.1%

How did CCc1ccccc1NC(=O)c1ccc([N+](=O)[O-])s1 do in these assays?
Sfp PPTase inh: 21.4%; Gal4-VP16 FLuc: 6.2%; RORg inh: 14.1µM*; PINK1 expr mod: 17.2%; Epigenetic derep: -0.7%

How did COC(=O)c1cccc2c1-c1ccccc1/C2=N/O do in these assays?
Sfp PPTase inh: -16.6%; Gal4-VP16 FLuc: inconclusive; RORg inh: 14.1µM*; ClpP mod: -17.1%; PINK1 expr mod: -4.4%; Epigenetic derep: 0.0%

Results for Cc1ccc2nc(-c3ccsc3)c(Nc3ccccc3C)n2c1 ?
ClpP mod: 3.6%; PINK1 expr mod: 2.6%; Epigenetic derep: 1.2%

How did CCC(Sc1nc2ccccc2o1)C(=O)Nc1nnc(C)s1 (stereo not drawn) do in these assays?
Sfp PPTase inh: -11.5%; Gal4-VP16 FLuc: inconclusive; RORg inh: 12.6µM*; ClpP mod: -3.6%; PINK1 expr mod: 1.2%; Epigenetic derep: 1.1%

How did CCCCC(=O)Nc1nnc(-c2ccco2)o1 do in these assays?
Sfp PPTase inh: -12.9%; Gal4-VP16 FLuc: -9.8%; RORg inh: -10.3%; ClpP mod: -1.6%; PINK1 expr mod: -0.9%; Epigenetic derep: -1.2%

What do the screens show for `CCOc1ccc(NC(=O)Cn2nc(-c3ccncc3)ccc2=O)cc1`?
ClpP mod: 0.0%; PINK1 expr mod: 4.7%; Epigenetic derep: 0.0%

Results for COc1cc(NC(=S)N2CCN(CCO)CC2)c(OC)cc1Cl ?
Sfp PPTase inh: -5.7%; Gal4-VP16 FLuc: -4.1%; RORg inh: -10.5%; PINK1 expr mod: -1.9%; Epigenetic derep: 1.8%

How did Cc1ccc(-c2nnc(SCC(=O)CC(=O)Nc3ccccc3)n2-c2ccccc2)cc1 do in these assays?
Sfp PPTase inh: 1.8%; Gal4-VP16 FLuc: inconclusive; RORg inh: 3.55µM*; ClpP mod: -0.2%; Epigenetic derep: 0.0%
